Assay outcomes deposited in PubChem BioAssay by several laboratories.
EphB4 antag – EphB4-ephrin-B2 interaction antagonists, primary screen, biochemical, TNYL-RAW peptide probe, fluorescence polarization; inhibition, % at 7 µM; EphB4 LBD / TNYL-RAW-Alexa532 peptide; 97,000 compounds, 0.15% hits;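 active means inhibition above the screen-wide mean inhibition plus 3 SD, cut at about 15% in these data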
CYP2C19 inh – blockers of cytochrome P450 2C19 activity – biochemical, luminescence, ADME assay, primary screen; CYP2C19 Supersomes, luciferin-H EGE luminescence, 30 min; inhibition, % at 5 µM; 96,000 compounds, 21% hits; P33261;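 active means CYP2C19 inhibition above a set limit at 5 µM in the primary screen, cut at about 50% in these data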
Target sequence (P33261 whole entry, looked up): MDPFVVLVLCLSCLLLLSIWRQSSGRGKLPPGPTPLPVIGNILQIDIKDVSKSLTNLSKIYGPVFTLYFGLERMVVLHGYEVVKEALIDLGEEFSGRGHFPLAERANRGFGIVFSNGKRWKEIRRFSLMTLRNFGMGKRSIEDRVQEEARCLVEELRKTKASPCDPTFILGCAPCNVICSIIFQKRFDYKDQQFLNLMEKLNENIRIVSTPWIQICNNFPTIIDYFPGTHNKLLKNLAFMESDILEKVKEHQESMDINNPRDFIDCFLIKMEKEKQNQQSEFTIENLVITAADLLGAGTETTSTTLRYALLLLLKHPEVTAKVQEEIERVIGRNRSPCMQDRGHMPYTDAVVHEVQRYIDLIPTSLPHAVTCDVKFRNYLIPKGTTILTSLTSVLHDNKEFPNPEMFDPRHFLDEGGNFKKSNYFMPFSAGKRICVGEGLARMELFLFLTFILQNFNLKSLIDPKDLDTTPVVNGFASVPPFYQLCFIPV
CYP2C9 inhib – blockers of cytochrome P450 2C9 activity – biochemical, luminescence, ADME assay, primary screen. P11712. CYP2C9 Supersomes, luciferin-H conversion. inhibition, % at 5 µM. 96,000 compounds, 20% hits;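 active means blocking of liver enzyme CYP2C9 beyond about 50% at 5 µM, limit read from the data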
CYP2C9 act – human CYP2C9 activators, primary screen, biochemical, luminescence. recombinant CYP2C9, luciferin-H conversion; hits give high values; factor 1 = untreated enzyme, 0 = blocked. AID 1024, 2008. Cytochrome P450 2C9 (Homo sapiens), P11712. 96,000 compounds, 1.4% hits. activation factor at 5 µM;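 active means activation factor of 2 or more for CYP2C9 at a 5 µM dose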
CYP2C19 act – human CYP2C19 activators, primary screen, biochemical, luminescence. activation factor at 5 µM. 96,000 tested, under 10 active. AID 1025, 2008. recombinant CYP2C19, luciferin-H EGE luminescence; hits give high values; 0 = fully inhibited enzyme, 1 = untreated enzyme. Cytochrome P450 2C19 (Homo sapiens), P33261;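 active means activation factor of at least 2 at 5 µM in the primary screen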
Each line names hits and unclear results; the compound was inactive in the other large screens. An excerpt weighted towards active compounds, which were near 27% of everything screened.

CCCCOC1(c2ccccc2)OC(=O)c2ccccc21 (stereo not drawn)	CYP2C19 inh 55.0, CYP2C9 inhib 61.2
Cc1ccc(NS(=O)(=O)c2cccc(C(=O)N3CCOCC3)c2)cc1	CYP2C19 inh 72.4
O=C(Nc1ccc(OCC(=O)N2CCC(Cc3ccccc3)CC2)cc1)c1ccco1	CYP2C19 inh 95, CYP2C9 inhib 87
O=C(NCCNC(=O)c1cc(OCC(F)(F)F)ccc1OCC(F)(F)F)Nc1cccc(C(F)(F)F)c1	CYP2C9 inhib 67
COC(=O)c1c(C)[nH]c(C)c1-c1ccc(C)cc1	CYP2C19 inh 82
COC(=O)c1sc(NC(=O)CSc2nnc(C(C)C)n2C)nc1C	none
CCOC(=O)C1=C(C)NC(=O)NC1c1c(O)ccc2ccccc12 (stereo not drawn)	CYP2C19 inh 86
CCc1nc(CNC(=O)c2cc(OC)c(OC)c(OC)c2)no1	none
COc1ccc(C(=O)CSc2nnc(Cc3ccccc3)o2)cc1	none
O=c1c2c([nH]c3ccccc13)C(=C1CCCC1)CC2	none
O=C1Cc2ccccc2C(c2ccc(Br)cc2)N1 (stereo not drawn)	CYP2C19 inh 100, CYP2C9 inhib 71
Cn1c(SCC(=O)NCc2ccc3c(c2)OCO3)nnc1-c1cccs1	CYP2C9 inhib 65 (no result: EphB4 antag)
O=C(CN1C(=O)c2cccc3cccc1c23)N1CCN(c2ccc(F)cc2)CC1	CYP2C9 act 2.2
Cc1ccc(C(C(=O)NCc2ccccc2)N(C(=O)c2csnn2)c2cccc3ccccc23)o1 (stereo not drawn)	none
O=C(NCc1nc(-c2ccccc2)no1)c1cccs1	CYP2C19 inh 56
O=C(Nc1ccc(OC(F)(F)F)cc1)C1CCCN(S(=O)(=O)c2cccnc2)C1 (stereo not drawn)	CYP2C19 inh 99
c1ccc(-n2cnnc2SCc2cn3cccnc3n2)cc1	none
CN1CCN(CCCNC(=O)c2cn(C3CCCCC3)c(=O)c3c2c2ccccc2n3C)CC1	none
COc1cc(/C=N/N2CCN(c3ccccc3OC)CC2)ccc1O	none
COc1ccc2[nH]c(C)c(CCN3C(=O)C4CC=CCC4C3=O)c2c1 (stereo not drawn)	CYP2C19 inh 97, CYP2C9 inhib 58
CCOc1cc(C2C(C(=O)O)c3cc(OCC)c(OCC)cc3C(=O)N2C)ccc1O (stereo not drawn)	none (no result: EphB4 antag)
O=C(NC1CCCc2ccccc21)c1ccc(CNc2c(N3CCOCC3)c(=O)c2=O)cc1 (stereo not drawn)	none (no result: CYP2C19 inh, CYP2C9 inhib, CYP2C9 act, CYP2C19 act)
O=C(Cn1cccc1)N1CCN(c2ccc(F)cc2)CC1	CYP2C19 inh 73
Cc1c(OCc2ccc(C(=O)O)o2)ccc2c3c(c(=O)oc12)CCC3	none
O=C(c1cnn2c1NC(c1ccco1)CC2C(F)(F)F)N1CCN(c2cccc(Cl)c2)CC1 (stereo not drawn)	CYP2C19 inh 80.7, CYP2C9 inhib 75.4
Cc1cc(C)cc(NS(=O)(=O)c2ccc(NC(=S)NC(=O)c3ccc(Br)o3)cc2)c1	CYP2C9 inhib 74
CCOC(=O)c1cnc2ccc(Br)cc2c1NCCO	none
CCOC(=O)c1c(N)sc(C(O)(C(F)(F)F)C(F)(F)F)c1-c1ccc(F)cc1	CYP2C9 inhib 74.8
Cn1c(=O)n(CC(=O)Nc2ccc(F)cc2)c2ccccc21	none
O=C(c1ccc(F)cc1)C1CCN(C(=O)N2CCOCC2)CC1	none
O=C(CSc1nnc(NC(=O)C2CCC2)s1)Nc1ccc(N2CCOCC2)cc1	none
C=CCNC(=O)c1onc(CSc2ccccc2C)c1C(=O)O	none
CC1=C(C#N)C(c2cccnc2)C2=C(CC(c3ccc(Cl)cc3)CC2=O)N1 (stereo not drawn)	CYP2C19 inh 92, CYP2C9 inhib 73
CCOC(=O)CNC(=O)CSc1nc2sc(C)c(C)c2c(=O)n1C	CYP2C19 inh 70, CYP2C9 inhib 50
COc1ccc(C)cc1NC(=O)CSc1nnc(CC(=O)Nc2ccccc2C)n1C	CYP2C19 inh 66.1
O=C1OCCC1Sc1nc2cc(Cl)ccc2n1Cc1ccccc1 (stereo not drawn)	CYP2C19 inh 59
O=C(C1CCCN(Cc2ccncc2)C1)N1CCc2ccccc2C1 (stereo not drawn)	CYP2C19 inh 96, CYP2C9 inhib 67
CN(C(=O)CSc1ccccc1C(=O)O)C1CCCCC1	none
COc1ccc(-c2[nH]ncc2/C=N\NS(=O)(=O)c2ccccc2)cc1OC	CYP2C9 inhib 71
C/C(Sc1nnc(Cc2ccccc2)o1)=C(/O)c1ccccc1	CYP2C19 inh 61, CYP2C9 inhib 68
N#Cc1nc(-c2ccccc2F)oc1N1CCCC1	CYP2C19 inh 50, CYP2C9 act 2.3
O=C(CCn1ccc2ccccc21)NC1CCCc2ccccc21 (stereo not drawn)	CYP2C19 inh 93, CYP2C9 inhib 60
CCC(=O)NCCNc1nc2cc(C)c(C)cc2cc1C#N	CYP2C19 inh 50.2, CYP2C9 inhib 71.5
O=C(NCCOC(=O)c1ccc(Cl)c(S(=O)(=O)N2CCCCC2)c1)c1ccncc1	CYP2C19 inh 88.9, CYP2C9 inhib 90.6
CCOc1nc(C)nc(NC(=O)NS(=O)(=O)c2ccccc2Cl)n1	none
Cc1nc(SCC(=O)N(C)C2CCCCC2)[nH]c(=O)c1Cc1ccccc1	CYP2C19 inh 59.8, CYP2C9 inhib 69.0
O=C(Nc1ccn(Cc2c(F)c(F)cc(F)c2F)n1)c1ccc(COc2ccccc2Cl)cc1	CYP2C9 inhib 66.0
CCOC(=O)Nc1cc(OCC)c(NC(=O)C2CC2)cc1OCC	none
COc1ccccc1NC(=O)N(Cc1ccco1)Cc1cc2c(C)ccc(C)c2[nH]c1=O	none (no result: CYP2C19 inh, CYP2C9 inhib, CYP2C9 act, CYP2C19 act)
CC(C)(C)c1nc2ccccc2c2nnc(SCC(=O)NCc3ccco3)n12	none
Cc1ccc(S(=O)(=O)N(C)c2ccccc2)cc1	CYP2C19 inh 94
Cc1ccc2nc(/C(C#N)=C\c3ccc(N4CCCCC4)c([N+](=O)[O-])c3)[nH]c2c1	CYP2C19 inh 56, CYP2C9 inhib 59
O=C1/C(=C/c2cccnc2)Sc2ccccc21	CYP2C19 inh 78, CYP2C9 inhib 66
CCN1C2=C(C(=O)CCC2)C(c2ccc(O)cc2)C2=C1CCCC2=O	none
O=C1OC(Oc2ccccc2)(c2ccccc2)c2ccccc21 (stereo not drawn)	CYP2C9 inhib 54.4
CCOC(=O)c1c(NC(=O)Nc2ccc(Cl)cc2)sc(C)c1C	none
CCOc1cc(NC(=O)c2ccco2)c(OCC)cc1NC(=O)c1cc(OC)c(OC)c(OC)c1	CYP2C9 inhib 56.6
CCn1c(SCC(=O)Nc2ccccc2)nnc1C1CCCCC1	none (no result: CYP2C19 inh, CYP2C9 inhib, CYP2C9 act, CYP2C19 act)
Cc1nn(Cc2ccc([N+](=O)[O-])cc2)c(=O)n1N(C)c1ncc(C(F)(F)F)cc1Cl	none
Cc1nn(C(=O)c2ccc3c(c2)OCO3)c(N)c1-c1ccccc1	CYP2C9 inhib 53.1
